Test results as given in ChEMBL document CHEMBL3988442, “University of Dundee, Small-Polar-MMV Screening Library” (2021).
Screen size: about 48,000 compounds; about 13,000 (27%) showed an effect of 50% or more. This is one part of the list.

Test system: Wolbachia pipientis
Assay: Anti-Wolbachia Cell-Based Screen
Format: functional
Parameters: scale not given: in the data most compounds retested in dose-response had high values
Conditions: 5 µM

First: N#Cc1cccnc1NCCNC(=O)N1CCCC(C(F)(F)F)C1 (configuration not stated)
Second: O=C(NCCC1CN(Cc2cccnc2)CCO1)c1ccsc1 (configuration not stated)
The “Percent Effect” value of the first is lower: -23.68% for the first, -9.218% for the second.

Going from CS(=O)(=O)NCCC1CN(Cc2ccccc2F)CCO1 (configuration not stated) to N#Cc1ccc(F)c(CSCCN2CCOCC2)c1, the “Percent Effect” value falls from -13.1% to -32.26%.

Going from N#Cc1c[nH]c(C(=O)N(Cc2ccc(O)cc2)CC2CC2)c1 to CCN(CCOc1ccc(F)cc1)C(=O)c1ccncc1Cl, the “Percent Effect” value rises from -16.08% to 2.739%.

Going from O=C(NCC(O)c1cccs1)c1cccc(Cl)c1 (configuration not stated) to CC(CO)CNC(=O)c1cc2cccc(F)c2o1 (configuration not stated), the “Percent Effect” value rises from -18.24% to -10.54%.

Going from CNc1nc(C(=O)N2CCC3(CCCN(CCOC)C3=O)C2)cs1 (configuration not stated) to CC(C)CN1CCCn2nc(CNC(=O)CN3CCOC3=O)cc2C1, the “Percent Effect” value rises from -30.8% to 1.752%.

First: COc1ccc(-c2nnc(CN3CCNC(=O)C3)o2)cc1
Second: N#Cc1ccc(-c2nnc(CSCCN3CCOCC3)o2)cc1
The “Percent Effect” value of the first is lower: -34.6% for the first, -12.22% for the second.

Compared with CNC(=O)c1cn2cc(-c3cccc(Cl)c3)n(CC3CC3)c(=O)c2n1, O=C1CCNc2ncc(-c3cccc(Cl)c3)cc2CN1C1CC1 is higher in “Percent Effect” value: -6.691% for the first, 104.4% for the second.

First: O=C(c1ncc[nH]1)N1CCC(n2cc(-c3cccc(Cl)c3)nn2)CC1
Second: Cc1cc(C)n(C2CCCN(C(=O)c3cccc4[nH]ncc34)C2)n1 (configuration not stated)
The “Percent Effect” value of the first is lower: -7.325% for the first, 4.56% for the second.

First: O=C1CCNc2ncc(-c3ccccc3Cl)cc2CN1C1CC1
Second: O=C1CCNc2ncc(-c3ccc(Cl)cc3)cc2CN1C1CC1
The “Percent Effect” value of the first is lower: 75.8% for the first, 113.7% for the second.

First: O=S(=O)(c1ccccc1Cl)N1CCc2nc(C3CCNCC3)ncc2C1
Second: COc1ccc(-c2cnc3c(c2)CN(C2CC2)C(=O)CCN3)cc1
The “Percent Effect” value of the first is lower: -5.628% for the first, 106.7% for the second.

Compared with COc1ccc(NC2CCN(C3CC3)C2=O)cn1 (configuration not stated), COc1cccc2c1OCC(C(=O)N1CCSCC1)C2 (configuration not stated) is higher in “Percent Effect” value: -16.66% for the first, -0.8492% for the second.

Going from CC(O)c1cn(C2CCN(C(=O)C3(C)CCCCC3)CC2)nn1 (configuration not stated) to CC1CCN(C(=O)C2(Cc3cc(C4CCOC4)no3)CCNCC2)CC1.Cl (configuration not stated), the “Percent Effect” value rises from 29.6% to 189.1%.

First: NC(=O)CCOc1ccc(NC(=O)c2ccccc2OC(F)F)cc1
Second: Cn1cnnc1CNC(=O)CCCOc1ccccc1Cl
The “Percent Effect” value of the first is higher: 5.121% for the first, 2.629% for the second.

First: CC(=O)N1CCC(N2CCOC[C@H]2c2nc(C(C)(C)C)c[nH]2)CC1
Second: CC(C)(C)c1noc(OCC(=O)NC2CCCC2)n1
The “Percent Effect” value of the first is lower: -20.09% for the first, -14.46% for the second.

Compared with COc1cccc2c1OCC(C(=O)N1Cc3ccccc3C1)C2 (configuration not stated), COc1cccc2c1OCC(Cc1cc(C(=O)N3CCCC3)ccn1)C2 (configuration not stated) is higher in “Percent Effect” value: -46.74% for the first, 103.2% for the second.

First: COc1cccc2c1OCC(CNC(=O)Cc1cnccn1)C2 (configuration not stated)
Second: COc1cccc2c1OCC(CNC(=O)Cn1ccnc1C)C2 (configuration not stated)
The “Percent Effect” value of the first is higher: -6.368% for the first, -7.516% for the second.

Going from COc1cccc2c1OCC(Cc1cc(C(N)=O)ccn1)C2 (configuration not stated) to CNC(=O)c1ccnc(CC2COc3c(cccc3OC)C2)c1 (configuration not stated), the “Percent Effect” value rises from 86.97% to 100.6%.

Going from CCNC(=O)c1ccnc(CC2COc3c(cccc3OC)C2)c1 (configuration not stated) to COc1cccc2c1OCC(Cc1cnc(N)c(C)c1)C2 (configuration not stated), the “Percent Effect” value falls from 109.1% to 43.69%.

Going from CCOCCC(=O)NCC1COc2c(cccc2OC)C1 (configuration not stated) to COc1cccc2c1OCC(CNC(=O)CN(C)C1CCCC1)C2 (configuration not stated), the “Percent Effect” value rises from -9.333% to -4.207%.

Going from COc1cccc2c1OCC(CNC(=O)Cc1csc(C(C)=O)c1)C2 (configuration not stated) to COc1c(F)cc(-c2cccc3c2OC(CN)C3)cc1F (configuration not stated), the “Percent Effect” value rises from -8.032% to 6.268%.

First: CCCC(C)NCc1cnc(-c2cccc(C)c2)nc1 (configuration not stated)
Second: Cc1ccc(N(C)Cc2nnnn2C2CC2)c(C)c1
The “Percent Effect” value of the first is higher: 4.812% for the first, -2.761% for the second.

First: CC1=C[C@@H](CN2CCC(O)CC2)[C@H](C(C)C)C[C@H]1Cc1nnc(C)o1
Second: CN1CCN(CC2CC2)C(=O)c2cnc(N3CC[C@@H](O)C3)nc21
The “Percent Effect” value of the first is higher: 4.973% for the first, -2.603% for the second.

First: CC(C(=O)N(C)Cc1ccco1)n1cncn1 (configuration not stated)
Second: COCc1ccccc1C(=O)N1CCCC(n2nc(C)cc2C)C1 (configuration not stated)
The “Percent Effect” value of the first is higher: 14.16% for the first, 4.248% for the second.

First: CN1Cc2[nH]nc(COCC3CC3)c2C1.O=C(O)C(F)(F)F.O=C(O)C(F)(F)F
Second: FC(F)(F)Cn1nnnc1SCCN1CCCCC1
The “Percent Effect” value of the first is lower: -7.545% for the first, -6.458% for the second.

Compared with CN1CCN(CC2CC2)C(=O)c2cnc(N3CCC(CO)CC3)nc21, CN1CCN(CC2CC2)C(=O)c2cnc(N3CCCC3)nc21 is lower in “Percent Effect” value: 85.31% for the first, -1.77% for the second.

Going from CN1CCN(CC2CC2)C(=O)c2cnc(N3CCOCC3)nc21 to CN1CCN(CC2CC2)C(=O)c2cnc(N3CCCCC3)nc21, the “Percent Effect” value falls from 128% to 8.561%.

Going from Cc1cnc(N2C[C@@H]3CCN(CC4CC4)C(=O)[C@H]3C2)nc1 to Cc1cnn(C2CCCN(C(=O)c3cccc4c3OCO4)C2)c1 (configuration not stated), the “Percent Effect” value rises from 4.769% to 104.2%.

First: c1cc2c(cc1-c1noc3c1CN(C1CCSC1)CC3)OCO2 (configuration not stated)
Second: Cc1cc(C)n(C2CCCN(C(=O)c3cccc4c3OCO4)C2)n1 (configuration not stated)
The “Percent Effect” value of the first is lower: 2.821% for the first, 86.78% for the second.

Compared with CC(NCc1ccccc1CN1CCCC1=O)c1ccc(C#N)cc1 (configuration not stated), COc1cccc(N2CCN(C(C(=O)O)c3ccc(OC)nc3)CC2)c1 (configuration not stated) is higher in “Percent Effect” value: -5.192% for the first, -2.782% for the second.

First: N#Cc1c(SCCN2CCCCCC2)sc2c(O)cc(O)nc12
Second: N#Cc1c(SCCN2CCCCC2)sc2c(O)cc(O)nc12
The “Percent Effect” value of the first is higher: 100.4% for the first, 98.27% for the second.

Going from N#CCCSc1sc2c(O)cc(O)nc2c1C#N to N#Cc1c(SCCN2CCOCC2)sc2c(O)cc(O)nc12, the “Percent Effect” value rises from 107.9% to 143.1%.

First: Cn1cc(Br)cc1C(=O)NC1(C#N)CC1
Second: C[C@@H]1CN(Cc2cc(C3CCCCC3)no2)CC[C@]1(C)O
The “Percent Effect” value of the first is lower: -11.26% for the first, 4.197% for the second.

Going from c1cnc(NCCCOC2CCOCC2)nc1 to c1cc(CCn2ccc(NC3CCSCC3)n2)ccn1, the “Percent Effect” value rises from 1.156% to 6.041%.

Going from O=C(c1ccccc1N1CCOCC1)N1CCCC(n2cccn2)C1 (configuration not stated) to O=C(c1cccc2c1OCCO2)N1CCCC(n2cccn2)C1 (configuration not stated), the “Percent Effect” value rises from -2.451% to 108.1%.

First: O=C(c1cccc2c1OCO2)N1CCCC(n2cccn2)C1 (configuration not stated)
Second: OCC1COCCN(Cc2cc(C3CCCCC3)no2)C1 (configuration not stated)
The “Percent Effect” value of the first is higher: 2.187% for the first, -1.346% for the second.

Going from CC(C)(C)c1cc(C[C@H]2CNCC[C@H]2CC(=O)NC2CCCCC2)no1 to Cl.O=C(NC1CCCC1)C1(Cc2cc(C3CCOC3)no2)CCNCC1 (configuration not stated), the “Percent Effect” value rises from 10.2% to 131.3%.
